According to PubChem BioAssay AID1814 (Broad Institute, 2009):
The whole screen tested about 300,000 compounds, of which about 22,000 (7.3%) were called active. About 2% were inconclusive and are not listed. The entries come from a sample that favours actives as a whole. Unmarked numbers belong to inactive results. Cut-off read from the data, not from the text of the source: active = activity score below about -60%; inconclusive = mostly about -28% to -61%; inactive = positive scores.

experiment: Activators working through SNCA 5'UTR binding (MLPCN) (AID 1814); details: alpha-synuclein 5'UTR reporter, activators screen; stronger effect = lower value; tested at 7.5 µM

Structure (SMILES)	activity score
O=C(CNC(=O)c1ccccc1F)c1ccc(Br)cc1	-97.5% (active)
COc1ccc(-c2csc(Cc3nc(O)cs3)n2)cc1	-207% (active)
CC1CCCCC1NC(=O)/C(C#N)=C/C=C/c1ccccc1[N+](=O)[O-] (centres undefined)	-239% (active)
O=C(CCc1ccccc1)Nc1ncc([N+](=O)[O-])s1	-165% (active)
COC(=O)c1c(NC(=O)c2cccs2)sc2c1CCCC2	-128% (active)
O=C1c2ccccc2NC(c2ccc(-c3cccc(Cl)c3)o2)N1O (centres undefined)	-145% (active)
O=C(/C=C/c1cnc2ccccc2n1)NC1CCCCCC1	-94.3% (active)
CC(=O)c1sc(NC(=O)c2ccc(C)cc2)nc1C	-112% (active)
Brc1ccc(C2CC(c3ccccc3)=Nc3ccccc3N2)cc1 (centres undefined)	-141% (active)
COc1ccc2[nH]cc(CCN3C(=O)c4ccc(C(=O)O)cc4C3=O)c2c1	-169% (active)
CCOc1ccc(NC(=O)c2ccc(NC(=O)COC(=O)c3ccc(NC(=O)CC#N)cc3)cc2)cc1	-88.1% (active)
COc1ccc(C(=O)Nc2ccccc2C(=O)N/N=C/c2ccccc2OC)cc1	-124% (active)
COc1ccc2cc(C(=O)NCC3CCCO3)[nH]c2c1 (centres undefined)	-90.6% (active)
COC(=O)CCC(=O)N1CCCC(CO)(Cc2ccccc2)C1 (centres undefined)	-124% (active)
CN(C)c1nc(N)nc(CSc2nnnn2-c2cccc3ccccc23)n1	68.9%
CC(C)(C)c1ccc(C(=O)NCc2ccco2)cc1	-180% (active)
O=[N+]([O-])c1ccc(N/N=C/c2ccccc2)cc1	-210% (active)
Cc1ccc(NC(=S)Nc2ncccc2C)c(C)c1	-199% (active)
CCC(=O)Nc1nc2ccccc2n1Cc1ccccc1C	65.5%
Cc1cc(OCc2cc(C(=O)NCc3cc(C(C)C)no3)no2)cc(C)c1Cl	-135% (active)
Cc1csc(NC(=S)Nc2cccc(Cl)c2)n1	-193% (active)
O=C(Nc1cccc2ccccc12)c1onc2c1CCCC2	-204% (active)
CCOc1ccc(NS(=O)(=O)c2ccc(C)c(C(N)=O)c2)cc1	-72.9% (active)
CSc1nccc(NC(=O)c2ccc(C(C)(C)C)cc2)n1	-147% (active)
O=C(c1ccc(CSc2ccccc2)cc1)N1CCCCCC1	-99.5% (active)
Cc1nc2cc(NC(=O)NCc3ccccc3)ccc2o1	-102% (active)
CCc1c(C)nc2cc(-c3cccs3)[nH]n2c1=O	-81% (active)
Cc1nn(-c2ccc([N+](=O)[O-])cc2)c(N)c1-c1ccccc1	-143% (active)
Cc1ccc(-c2cc(=O)c3ccc(F)cc3[nH]2)cc1	-68.9% (active)
